Test results from the supplement of paper PMC10849652.
The full data set covers some 7,900 targets. This sample favours those with a hit. About 0.6% of all pairs of compound and target were hits. A number with no mark means an inactive call.

Tests used:
Assay in all cases: log2 fold change, soluble protein after heating vs DMSO (PISA); higher = thermal stabilisation; K562 cells, 10 uM, 30 min; active = over 0.2 and 3.5 SD of the protein, either way, in both replicates (recomputed)
bafetinib = compound: Cc1ccc(NC(=O)c2ccc(CN3CC[C@H](N(C)C)C3)c(C(F)(F)F)c2)cc1Nc1nccc(-c2cncnc2)n1 [bafetinib]
Outline: (§1)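 K562 cells (2×10^6 cells/mL) were treated with 10 μM compound for 30 min, and aliquots were heated for 3 min over 48°C-58°C. Pooled aliquots were extracted in PBS with 0.5% NP-40 at 4°C, and the supernatant after 21,000xg for 90 min was measured by TMTpro 16plex LC-MS/MS with channel sums equalised. Reported thermal stability, relative to control samples and from duplicates, is a log2 fold change.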

[1] = compound: Cc1cccc(CC(=O)N2CCc3c2ccc(-c2cn(C)c4ncnc(N)c24)c3F)n1
Outline: as §1

nilotinib = compound: Cc1cn(-c2cc(NC(=O)c3ccc(C)c(Nc4nccc(-c5cccnc5)n4)c3)cc(C(F)(F)F)c2)cn1 [nilotinib]
Outline: as §1

[2] = compound: Cc1nc(Nc2n[nH]c3c2CN(C(=O)N[C@H](CN(C)C)c2ccccc2)C3(C)C)c2sccc2n1
Outline: as §1

dasatinib = compound: Cc1nc(Nc2ncc(C(=O)Nc3c(C)cccc3Cl)s2)cc(N2CCN(CCO)CC2)n1 [dasatinib]
Outline: as §1

[3] = compound: Cc1ncc(-c2ccnc(Nc3ccc(S(C)(=O)=O)cc3)n2)n1C(C)C
Outline: as §1

[4] = compound: Cn1cc(-c2ccc3c(c2)CCN3C(=O)Cc2cccc(C(F)(F)F)c2)c2c(N)ncnc21
Outline: as §1

[5] = compound: Cn1cc(-c2ccc3nnc(C(F)(F)c4ccc5ncccc5c4)n3n2)cn1
Outline: as §1

tipifarnib = compound: Cn1cncc1[C@@](N)(c1ccc(Cl)cc1)c1ccc2c(c1)c(-c1cccc(Cl)c1)cc(=O)n2C [tipifarnib]
Outline: as §1

mubritinib = compound: FC(F)(F)c1ccc(/C=C/c2nc(COc3ccc(CCCCn4ccnn4)cc3)co2)cc1 [mubritinib]
Outline: as §1

Sequence of UniProt Q96DX7 (Q96DX7 whole entry, looked up): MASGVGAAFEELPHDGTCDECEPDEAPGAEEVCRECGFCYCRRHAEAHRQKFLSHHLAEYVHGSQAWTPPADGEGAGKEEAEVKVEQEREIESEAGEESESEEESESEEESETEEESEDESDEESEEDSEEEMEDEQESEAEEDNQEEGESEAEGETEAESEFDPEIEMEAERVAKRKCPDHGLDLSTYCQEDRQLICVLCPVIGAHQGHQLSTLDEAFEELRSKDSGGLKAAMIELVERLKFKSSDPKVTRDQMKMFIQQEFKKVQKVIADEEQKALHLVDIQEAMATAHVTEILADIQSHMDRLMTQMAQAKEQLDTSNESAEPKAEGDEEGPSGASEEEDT
Sequence of UniProt Q9H3M7 (Q9H3M7 whole entry, looked up): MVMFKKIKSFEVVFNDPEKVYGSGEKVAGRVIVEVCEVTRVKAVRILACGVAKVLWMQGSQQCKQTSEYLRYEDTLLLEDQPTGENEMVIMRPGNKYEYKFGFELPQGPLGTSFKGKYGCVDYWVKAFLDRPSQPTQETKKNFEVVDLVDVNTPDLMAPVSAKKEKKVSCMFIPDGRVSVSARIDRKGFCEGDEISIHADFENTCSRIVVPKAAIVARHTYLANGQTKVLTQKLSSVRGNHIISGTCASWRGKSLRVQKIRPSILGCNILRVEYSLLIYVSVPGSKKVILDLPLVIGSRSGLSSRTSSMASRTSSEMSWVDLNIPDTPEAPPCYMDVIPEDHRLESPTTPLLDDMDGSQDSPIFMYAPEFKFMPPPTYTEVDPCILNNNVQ
Sequence of UniProt Q99757 (Q99757 whole entry, looked up): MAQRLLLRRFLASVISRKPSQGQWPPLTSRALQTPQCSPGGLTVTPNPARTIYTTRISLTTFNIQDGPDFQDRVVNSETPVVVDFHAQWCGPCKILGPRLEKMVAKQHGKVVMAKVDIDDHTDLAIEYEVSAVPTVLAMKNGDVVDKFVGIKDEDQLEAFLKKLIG
Sequence of UniProt Q7Z7E8 (Q7Z7E8 whole entry, looked up): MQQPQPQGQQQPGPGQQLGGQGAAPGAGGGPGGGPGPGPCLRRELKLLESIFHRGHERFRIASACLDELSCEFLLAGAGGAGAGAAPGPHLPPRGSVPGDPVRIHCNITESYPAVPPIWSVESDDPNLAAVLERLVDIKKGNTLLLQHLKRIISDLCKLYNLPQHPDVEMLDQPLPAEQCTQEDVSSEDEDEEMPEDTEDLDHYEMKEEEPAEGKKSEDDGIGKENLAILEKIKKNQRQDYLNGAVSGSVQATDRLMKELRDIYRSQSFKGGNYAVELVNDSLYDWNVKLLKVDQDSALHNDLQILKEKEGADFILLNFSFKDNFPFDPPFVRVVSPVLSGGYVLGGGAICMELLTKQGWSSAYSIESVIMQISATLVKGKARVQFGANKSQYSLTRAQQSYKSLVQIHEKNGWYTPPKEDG
Sequence of UniProt P21796 (P21796 whole entry, looked up): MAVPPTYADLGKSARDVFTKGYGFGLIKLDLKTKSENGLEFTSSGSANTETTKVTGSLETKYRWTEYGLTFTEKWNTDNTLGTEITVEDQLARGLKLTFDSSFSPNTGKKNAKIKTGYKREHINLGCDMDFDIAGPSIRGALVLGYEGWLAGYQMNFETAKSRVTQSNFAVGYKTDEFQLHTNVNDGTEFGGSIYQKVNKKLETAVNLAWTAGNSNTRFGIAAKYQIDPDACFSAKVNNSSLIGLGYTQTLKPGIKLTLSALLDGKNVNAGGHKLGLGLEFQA
Sequence of UniProt Q15642 (Q15642 whole entry, looked up): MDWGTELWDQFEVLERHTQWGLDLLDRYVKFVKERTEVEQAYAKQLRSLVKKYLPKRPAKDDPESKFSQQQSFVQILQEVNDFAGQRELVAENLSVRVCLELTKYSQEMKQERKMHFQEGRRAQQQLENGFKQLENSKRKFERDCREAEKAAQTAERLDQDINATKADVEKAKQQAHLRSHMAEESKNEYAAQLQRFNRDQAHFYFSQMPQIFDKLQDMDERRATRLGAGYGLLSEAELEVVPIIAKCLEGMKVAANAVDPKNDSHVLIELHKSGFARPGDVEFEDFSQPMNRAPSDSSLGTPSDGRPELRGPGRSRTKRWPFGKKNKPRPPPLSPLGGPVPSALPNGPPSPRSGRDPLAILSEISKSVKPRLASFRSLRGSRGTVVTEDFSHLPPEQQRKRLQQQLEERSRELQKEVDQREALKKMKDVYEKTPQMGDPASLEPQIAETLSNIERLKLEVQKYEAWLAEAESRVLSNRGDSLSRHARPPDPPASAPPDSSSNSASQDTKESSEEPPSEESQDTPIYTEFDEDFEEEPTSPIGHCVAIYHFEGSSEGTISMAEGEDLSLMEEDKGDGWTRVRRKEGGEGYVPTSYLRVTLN
Sequence of UniProt Q9H6R7 (Q9H6R7 whole entry, looked up): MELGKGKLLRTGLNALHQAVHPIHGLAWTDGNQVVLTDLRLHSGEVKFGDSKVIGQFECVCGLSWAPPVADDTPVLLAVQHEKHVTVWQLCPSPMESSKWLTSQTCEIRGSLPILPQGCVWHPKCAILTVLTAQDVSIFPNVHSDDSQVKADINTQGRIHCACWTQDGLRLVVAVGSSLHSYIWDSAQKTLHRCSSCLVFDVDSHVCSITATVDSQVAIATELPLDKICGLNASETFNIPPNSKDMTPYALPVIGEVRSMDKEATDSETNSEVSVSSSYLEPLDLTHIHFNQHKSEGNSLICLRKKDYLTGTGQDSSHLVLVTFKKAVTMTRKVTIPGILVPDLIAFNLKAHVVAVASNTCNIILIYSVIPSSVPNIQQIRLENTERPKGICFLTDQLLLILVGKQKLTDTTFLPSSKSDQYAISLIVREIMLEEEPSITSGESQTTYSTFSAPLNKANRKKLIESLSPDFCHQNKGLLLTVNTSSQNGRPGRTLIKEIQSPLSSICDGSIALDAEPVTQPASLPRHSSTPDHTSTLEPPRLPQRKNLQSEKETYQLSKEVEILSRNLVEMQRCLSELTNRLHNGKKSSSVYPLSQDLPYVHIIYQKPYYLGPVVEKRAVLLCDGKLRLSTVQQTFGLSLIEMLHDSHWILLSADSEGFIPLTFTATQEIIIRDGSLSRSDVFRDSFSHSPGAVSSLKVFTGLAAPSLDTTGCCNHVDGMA
Sequence of UniProt Q92890 (Q92890 whole entry, looked up): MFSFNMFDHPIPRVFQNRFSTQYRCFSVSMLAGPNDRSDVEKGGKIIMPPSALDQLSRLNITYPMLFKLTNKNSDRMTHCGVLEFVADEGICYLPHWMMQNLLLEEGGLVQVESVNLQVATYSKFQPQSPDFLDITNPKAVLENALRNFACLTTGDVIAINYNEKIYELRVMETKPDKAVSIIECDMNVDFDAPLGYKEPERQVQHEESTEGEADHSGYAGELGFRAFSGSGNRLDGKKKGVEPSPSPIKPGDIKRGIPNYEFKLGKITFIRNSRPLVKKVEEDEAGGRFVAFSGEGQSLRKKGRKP
Sequence of UniProt P49754 (P49754 whole entry, looked up): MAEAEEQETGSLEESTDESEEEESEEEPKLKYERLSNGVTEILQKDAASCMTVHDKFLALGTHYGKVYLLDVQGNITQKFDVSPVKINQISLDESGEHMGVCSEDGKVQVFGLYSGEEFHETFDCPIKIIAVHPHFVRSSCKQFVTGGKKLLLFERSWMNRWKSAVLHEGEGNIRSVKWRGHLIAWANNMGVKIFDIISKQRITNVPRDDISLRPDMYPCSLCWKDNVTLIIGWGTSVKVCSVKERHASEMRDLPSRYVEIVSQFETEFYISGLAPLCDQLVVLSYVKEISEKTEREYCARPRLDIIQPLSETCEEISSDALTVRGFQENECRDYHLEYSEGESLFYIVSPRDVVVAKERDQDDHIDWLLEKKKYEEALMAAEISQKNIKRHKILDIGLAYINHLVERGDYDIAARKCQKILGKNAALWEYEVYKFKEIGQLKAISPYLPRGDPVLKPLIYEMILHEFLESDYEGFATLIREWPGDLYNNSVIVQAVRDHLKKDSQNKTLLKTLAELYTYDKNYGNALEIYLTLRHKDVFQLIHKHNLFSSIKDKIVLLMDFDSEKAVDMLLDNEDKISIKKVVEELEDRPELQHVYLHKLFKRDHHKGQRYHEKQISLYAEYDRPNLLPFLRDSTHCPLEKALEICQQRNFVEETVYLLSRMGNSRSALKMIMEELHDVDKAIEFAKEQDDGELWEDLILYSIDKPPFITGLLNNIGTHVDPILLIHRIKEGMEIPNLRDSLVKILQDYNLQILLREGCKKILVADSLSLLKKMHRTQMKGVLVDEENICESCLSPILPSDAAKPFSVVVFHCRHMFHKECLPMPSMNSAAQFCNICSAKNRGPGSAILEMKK
Sequence of UniProt Q8WVY7 (Q8WVY7 whole entry, looked up): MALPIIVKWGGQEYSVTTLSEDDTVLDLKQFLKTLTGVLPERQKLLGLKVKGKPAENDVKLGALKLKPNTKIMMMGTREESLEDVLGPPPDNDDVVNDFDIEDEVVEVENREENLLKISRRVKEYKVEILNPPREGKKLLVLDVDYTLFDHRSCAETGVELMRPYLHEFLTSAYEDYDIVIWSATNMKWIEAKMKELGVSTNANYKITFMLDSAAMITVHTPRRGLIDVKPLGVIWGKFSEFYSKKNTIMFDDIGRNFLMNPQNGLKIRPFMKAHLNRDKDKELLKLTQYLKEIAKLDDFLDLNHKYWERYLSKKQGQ
Sequence of UniProt Q53S58 (Q53S58 whole entry, looked up): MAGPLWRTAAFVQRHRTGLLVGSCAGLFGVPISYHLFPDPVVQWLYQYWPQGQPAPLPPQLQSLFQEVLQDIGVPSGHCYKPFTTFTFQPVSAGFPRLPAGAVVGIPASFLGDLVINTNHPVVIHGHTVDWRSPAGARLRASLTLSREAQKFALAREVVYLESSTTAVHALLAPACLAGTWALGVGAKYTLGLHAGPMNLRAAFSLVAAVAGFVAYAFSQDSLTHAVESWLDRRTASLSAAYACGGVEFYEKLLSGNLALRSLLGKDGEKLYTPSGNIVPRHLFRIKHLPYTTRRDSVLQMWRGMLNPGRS
Sequence of UniProt Q9UL33 (Q9UL33 whole entry, looked up): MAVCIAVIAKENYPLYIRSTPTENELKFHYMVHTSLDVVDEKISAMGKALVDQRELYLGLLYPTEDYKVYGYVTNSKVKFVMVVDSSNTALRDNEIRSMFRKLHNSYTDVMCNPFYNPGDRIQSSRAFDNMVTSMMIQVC
Sequence of UniProt Q9UDW1 (Q9UDW1 whole entry, looked up): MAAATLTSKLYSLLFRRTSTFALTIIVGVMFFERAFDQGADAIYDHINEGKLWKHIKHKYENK

| Target | log2 fold change (bafetinib) | log2 fold change [1] | log2 fold change (nilotinib) | log2 fold change [2] | log2 fold change (dasatinib) | log2 fold change [3] | log2 fold change [4] | log2 fold change [5] | log2 fold change (tipifarnib) | log2 fold change (mubritinib) |
| --- | --- | --- | --- | --- | --- | --- | --- | --- | --- | --- |
| TMEM177 (UniProt Q53S58) | -0.123 | 0.054 | -0.001 | -0.005 | -0.045 | 0.023 | -0.019 | 0.016 | 0.004 | 0.026 |
| UBLCP1 (UniProt Q8WVY7) | 0.016 | -0.034 | -0.101 | 0.074 | -0.063 | 0.116 | -0.052 | 0.006 | -0.072 | 0.155 |
| VDAC1 (UniProt P21796) | -0.039 | -0.037 | 0.006 | 0.025 | 0.035 | -0.005 | 0.02 | 0.008 | 0.017 | 0.02 |
| TUBAL3 (UniProt A6NHL2) | 0.167 | 0.049 | -0.144 | 0.027 | 0.051 | -0.029 | 0.005 | -0.095 | -0.097 | -0.01 |
| VPS18 (UniProt Q9P253) | -0.097 | 0.059 | -0.052 | -0.069 | -0.194 | -0.022 | 0.086 | 0.089 | -0.047 | 0.088 |
| WDR46 (UniProt O15213) | 0.251 | -0.026 | -0.055 | 0.117 | 0.364 | 0.096 | -0.376 | -0.187 | 0.084 | -0.093 |
| TRAPPC2L (UniProt Q9UL33) | -0.042 | -0.02 | -0.062 | -0.068 | -0.118 | 0.064 | -0.041 | -0.111 | -0.111 | 0.013 |
| UQCR10 (UniProt Q9UDW1) | -0.047 | -0.011 | -0.003 | 0.02 | -0.009 | -0.059 | 0.072 | 0.084 | 0.007 | -0.024 |
| WDCP (UniProt Q9H6R7) | -0.052 | -0.05 | -0.149 | -0.12 | -0.074 | -0.035 | -0.099 | -0.001 | -0.029 | 0 |
| TRIP10 isoform 2 (UniProt Q15642) | -0.019 | 0.026 | 0.005 | -0.174 | 0.035 | -0.162 | -0.033 | -0.135 | -0.04 | 0.142 |
| TTC38 (UniProt Q5R3I4) | -0.012 | 0.021 | 0.038 | 0.034 | 0.024 | -0.04 | 0.071 | -0.021 | 0.05 | 0.322 |
| TRMT2A (UniProt Q8IZ69) | 0.059 | -0.001 | 0.021 | -0.048 | -0.019 | -0.064 | 0 | 0.009 | 0.03 | -0.005 |
| TMEM161B (UniProt Q8NDZ6) | -0.01 | 0.073 | -0.148 | -0.018 | -0.273 (active) | -0.046 | -0.08 | 0.103 | -0.043 | 0.036 |
| WDR62 isoform 4 (UniProt O43379) | -0.193 | 0.016 | -0.149 | -0.041 | -0.107 | -0.083 | 0.009 | 0.032 | 0.002 | 0.024 |
| WASHC2C, A0A096LPC5 | -0.144 | -0.335 | 0.093 | -0.101 | 0.13 | -0.003 | -0.016 | -0.082 | 0.283 | 0.123 |
| XPO5 (UniProt Q9HAV4) | -0.037 | 0.036 | -0.07 | -0.118 | -0.11 | -0.054 | 0.026 | 0.004 | -0.071 | 0.006 |
| USP14 (UniProt P54578) | -0.03 | 0.012 | -0.006 | -0.026 | -0.087 | 0.015 | -0.001 | -0.065 | -0.067 | 0.029 |
| UFD1 isoform 1 (UniProt Q92890) | -0.007 | 0.01 | 0.025 | -0.019 | 0.031 | -0.003 | 0.006 | 0.002 | -0.046 | 0.041 |
| VPS41 (UniProt P49754) | -0.134 | 0.034 | -0.012 | -0.039 | -0.094 | -0.03 | 0 | 0.013 | -0.084 | 0.08 |
| TMEM189-UBE2V1 (UniProt I3L0A0) | -0.038 | -0.035 | -0.012 | 0.229 (active) | -0.009 | 0.055 | 0.015 | 0.069 | 0.056 | 0.026 |
| UBE2Q1 (UniProt Q7Z7E8) | -0.029 | 0.015 | -0.134 | -0.103 | -0.101 | -0.046 | -0.012 | 0.027 | -0.103 | 0.006 |
| UCHL5 (UniProt Q9Y5K5) | 0.014 | 0.045 | -0.06 | -0.071 | -0.152 | 0.007 | 0.012 | 0 | -0.093 | -0.001 |
| TOE1 (UniProt Q96GM8) | 0.301 | 0.033 | 0.152 | 0.178 | 0.097 | 0.017 | -0.113 | -0.072 | -0.036 | 0.111 |
| TXN2 (UniProt Q99757) | -0.105 | -0.104 | 0.034 | -0.005 | 0.083 | -0.048 | 0.227 | 0.013 | 0.059 | 0.009 |
| TNNC2 (UniProt P02585) | -0.057 | -0.058 | 0.057 | 0.024 | 0.022 | -0.015 | 0.049 | 0.032 | 0.015 | 0.001 |
| TRIM44 (UniProt Q96DX7) | -0.033 | -0.01 | -0.024 | -0.023 | -0.029 | 0.026 | 0.002 | 0.051 | -0.041 | 0.065 |
| TNFAIP8 isoform 4 (UniProt O95379) | -0.079 | 0.014 | -0.045 | -0.095 | -0.109 | 0.007 | 0.047 | 0.005 | -0.023 | 0.031 |
| TXNIP (UniProt Q9H3M7) | 0.03 | -0.072 | 0.018 | 0.185 | 0.005 | -0.264 | 0.105 | -0.105 | 0.199 | -0.264 |
| UXT isoform 2 (UniProt Q9UBK9) | 0.016 | 0.036 | 0.04 | -0.068 | -0.033 | 0.001 | 0.11 | 0.026 | -0.144 | 0.014 |
